Source: PubChem BioAssay (several laboratories)
A selection: hits, their analogues and other compounds. The true share with any hit is near 6.6%.
CSC inhib: cancer stem cell inhibition. cancer stem cell-like cells viability, luminescence. 300,000 tested, 1.1% active. inhibition, % at 7.5 µM; in the data active = inhibition above about 75%; tested in HMLE shEcad cells
NR3A LBD binder: modulates the human NR3A ligand-binding domain. NR3A LBD differential scanning fluorimetry, Tm shift; 0% = protein alone, 100% = glycine-bound protein. Tm shift relative to glycine control, % at 25 µM. 340,000 tested, 2.5% active. AID 1259313;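 active = melting temperature shift of at least 10% of the positive control shift, at one fixed dose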
MPTP inh: inhibitors of mitochondrial permeability transition pore. isolated mouse mitochondria, Ca2+ swelling absorbance, 30 min. inhibition, % at 10 µM. 360,000 tested, 1.4% active. AID 602449;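 active = inhibition of 50% or more, scaled per plate between neutral and stimulator controls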
Gli-Sufu antag: Gli-Sufu pathway antagonism; inhibition, % at 5 µM; 340,000 tested, 0.74% active; AID 588413; Sufu-KO-LIGHT fibroblasts, Gli luciferase reporter luminescence;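 active = inhibition above about 55%, limit read from the data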
Beta apoptosis: blocks beta cell apoptosis | 300,000 tested, 0.8% active | protection from apoptosis, % (concentration not given with the values) | INS-1E cytokine-induced death, ATP luminescence, 48 h; percent of positive-control rescue, neutral wells zero | AID 435005;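 active = Every replicate reaches about 75%, or at least half do and their mean reaches it too, limit read from the data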;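 also: higher means more ATP so stronger rescue from cytokine killing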
Mdm2 MdmX PPI: human Mdm2/MdmX binding inhibition; inhibition, % at 8 µM; 330,000 tested, 3% active; O15151+Q00987; SaOS-2 split-luciferase Mdm2/MdmX complementation, luminescence; AID 485346;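 active = inhibition of at least 50% at 8 µM in the primary screen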
Target sequence (O15151 whole entry, looked up): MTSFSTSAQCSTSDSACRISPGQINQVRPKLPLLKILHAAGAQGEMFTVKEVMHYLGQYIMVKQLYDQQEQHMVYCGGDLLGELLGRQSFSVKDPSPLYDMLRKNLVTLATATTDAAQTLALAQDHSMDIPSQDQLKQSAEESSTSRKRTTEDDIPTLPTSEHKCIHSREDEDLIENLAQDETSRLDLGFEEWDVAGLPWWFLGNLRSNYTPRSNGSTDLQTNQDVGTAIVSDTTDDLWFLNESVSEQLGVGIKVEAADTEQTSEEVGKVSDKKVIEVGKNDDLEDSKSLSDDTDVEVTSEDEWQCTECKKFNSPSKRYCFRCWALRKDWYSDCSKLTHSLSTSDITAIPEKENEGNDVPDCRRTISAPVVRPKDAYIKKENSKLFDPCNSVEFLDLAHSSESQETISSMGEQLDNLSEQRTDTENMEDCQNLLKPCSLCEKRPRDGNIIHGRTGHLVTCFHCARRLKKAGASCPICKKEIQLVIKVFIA
Target sequence (Q00987 whole entry, looked up): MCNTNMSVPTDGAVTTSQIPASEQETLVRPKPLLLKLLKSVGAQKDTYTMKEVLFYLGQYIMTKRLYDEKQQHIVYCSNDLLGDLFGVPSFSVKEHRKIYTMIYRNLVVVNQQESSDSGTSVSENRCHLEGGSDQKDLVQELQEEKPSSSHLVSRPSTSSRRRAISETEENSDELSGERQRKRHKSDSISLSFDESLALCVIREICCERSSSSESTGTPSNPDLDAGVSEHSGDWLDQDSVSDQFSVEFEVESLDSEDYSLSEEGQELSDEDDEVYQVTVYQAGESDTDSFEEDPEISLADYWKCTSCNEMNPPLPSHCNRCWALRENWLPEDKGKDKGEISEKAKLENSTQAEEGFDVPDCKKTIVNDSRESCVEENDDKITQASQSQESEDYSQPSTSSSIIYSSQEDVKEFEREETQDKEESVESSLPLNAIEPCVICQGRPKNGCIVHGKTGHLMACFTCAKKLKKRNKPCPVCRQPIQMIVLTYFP
Rh123 counter: Rhodamine 123 counter-screen of mitochondrial pore hits; shares compounds with MPTP inh; isolated mitochondria, membrane potential, Rhodamine 123 fluorescence; inhibition, % at 10 µM; 5,000 tested, 78% active; in the data active = inhibition above about 22%
MPTP abs DR: MPTP inhibition, dose response swelling confirmation. shares compounds with MPTP inh. isolated mitochondria swelling, absorbance. IC50, µM. 780 tested, 58% active. AID 651561; in the data active = IC50 below about 20 µM
MPTP counter DR: MPTP inhibitor counter-screen activity, dose response; IC50, µM; 780 tested, 49% active; shares compounds with MPTP inh; isolated mitochondria counterscreen, fluorescence read-out; in the data active = IC50 below about 80 µM
Hits are given with their value; 0 = inactive; - = no result shown; ! = a repeat was not active.

SMILES | CSC inhib | NR3A LBD binder | MPTP inh | Gli-Sufu antag | Beta apoptosis | Mdm2 MdmX PPI | Rh123 counter | others
CSc1ccccc1OCc1cc(C(=O)N2CCC(c3ccncc3)CC2)no1 | 0 | - | 59.8 | - | - | 0 | 91.2
CSc1ncnc2[nH]ccc12 | - | 0 | 0 | 0 | - | - | -
CCN1CCN(c2ncc(C(=O)Nc3c(F)cc(F)cc3Br)c3ccccc23)CC1 | 0 | 0 | 70 | 0 | 0 | 0 | 0 | MPTP abs DR=7.9;MPTP counter DR=0
CC[C@]12c3[nH]c4cc(CCC(=O)N(C)C)ccc4c3CCN1C(=O)[C@@H](CC(=O)NCCN1CCOCC1)C[C@@H]2C(=O)N1CCN(C(=O)c2ccco2)CC1 | - | 0 | 0 | 0 | - | 0 | -
CCOC(=O)CNS(=O)(=O)c1cc(-c2n[nH]c(=O)c3ccccc23)ccc1C | - | 0 | 0 | 0 | - | - | -
CN(C(=O)c1cc2c(s1)-c1ccccc1S(=O)(=O)C2)c1ccccc1 | 0 | 0 | 0 | 0 | 0 | 0 | -
COc1ccc(C)c2sc(N(CCCN(C)C)C(=O)c3ccc(S(=O)(=O)N4CCc5ccccc5C4)cc3)nc12 | 0 | 0 | 95.8 | 0 | - | - | 0
O=S1(=O)N=C(N(CCO)/N=C/c2ccc(Br)cc2)c2ccccc21 | 0 | 0 | 0 | 0 | 0 | 0 | -
Cc1nc2ccccc2n1CC(=O)NCc1ccccc1 | 0 | 0 | 70 | 0 | 0 | 0 | 0 | MPTP abs DR=0;MPTP counter DR=31
COC(=O)CCC(=O)Nc1sc(C)c(C)c1C(N)=O | 0 | 0 | 0 | 0 | 0 | 0 | -
Cc1ccc(NC(=O)CSc2ccc(-c3ccc4c(c3)OCO4)nn2)cc1F | 0 | 0 | 0 | 0 | 0 | 0 | -
Cc1c(NC(=O)c2cc3ccccc3o2)cccc1-n1cnnn1 | - | - | 0 | - | - | - | -
Cc1cc(Cl)cc(Cl)c1CNc1c([N+](=O)[O-])c(=O)oc2ccccc12 | 0 | 0 | 90 | 0 | - | 0 | 96
O=C(NC(NC(=S)Nc1ccc(Cl)cc1)C(Cl)(Cl)Cl)c1ccco1 (stereo not drawn) | 0 | 13 | 96 | 0 | 0 | 0 | 84
CC(C)C(NC(=O)C1CCCCC1)C(=O)NC1=NCCS1 (stereo not drawn) | 0 | 0 | 0 | 0 | 0 | 0 | -
COc1ccc(/C=C2\SC(=S)N(CCC(=O)N3CCOCC3)C2=O)cc1 | 0 | 0 | 0 | 0 | 0 | 0 | -
CCOc1ccc(Cl)cc1CNCCCSc1nc(C)cc(C)n1 | 0 | 0 | 0 | 0 | - | 0 | -
CN(C)CCNC(=O)c1cc2c(s1)-c1ccccc1OC2 | 0 | 0 | 60 | 0 | 0 | 0 | 0 | MPTP abs DR=14;MPTP counter DR=0
CCOC(=O)C1=C(C)Nc2ccccc2N=C1N | 0 | 0 | 0 | 0 | 0 | 0 | -
C=CCN(c1ccccc1)S(=O)(=O)c1cccc(C(=O)Nc2nnc(SCC)s2)c1 | 0 | 0 | 67 | 0 | 0 | 0 | 67
Cc1cccc(Nc2c([N+](=O)[O-])c(=O)oc3ccccc23)c1 | 0 | 0 | 0 | 0 | 0 | 0 | -
COc1ccccc1CNc1nc(NCCOc2ccccc2)c2sccc2n1 | - | - | 60 | - | - | - | 91
O=C1C=C(O)CC2(CCCCC2)C1 | - | - | 0 | - | - | - | -
Cc1ccc(NC(=S)NC(NC(=O)C(C)(C)C)C(Cl)(Cl)Cl)c(C)c1 (stereo not drawn) | 0 | 0 | 57 | 0 | 0 | 0 | 64
O=C(C[C@@H]1CC[C@@H]2[C@H](COC[C@H](O)CN2S(=O)(=O)c2ccccc2)O1)Nc1ccccc1 | - | - | 0 | - | - | - | -
SMILES | CSC inhib | NR3A LBD binder | MPTP inh | Gli-Sufu antag | Beta apoptosis | Mdm2 MdmX PPI | Rh123 counter | others
O=C(Nc1ccc2ccccc2c1)c1ccccc1O | 0 | 20 | 98 | 0 | - | 0 | 92
Cc1cc(C(=O)CSc2nc3ccccc3[nH]2)c(C)n1CC1CCCO1 (stereo not drawn) | - | 0 | 71 | 0 | 0 | 0 | 85
O=C(COC(=O)c1ccc2c(c1)OCCO2)NCc1ccc(Cl)cc1 | - | - | 0 | - | - | - | -
CCN(CC)c1ccc(/C=N/N(c2ccccc2)c2ccccc2)c(O)c1 | 0 | 0 | 97 | 0 | 95 | 0 | 54
OC(CNCc1ccc(Cl)cc1)(c1ccccc1)c1ccc(F)cc1 (stereo not drawn) | 0 | 0 | 73 | 0 | 0 | 0 | 0 | MPTP abs DR=18;MPTP counter DR=25
CC(C)(O)P(=O)(O)CCc1ccccc1 | 0 | 0 | 0 | 0 | 0 | 0 | -
O=C(Nc1ccc(F)cc1F)Nc1csc2ccccc12 | 0 | 15 | 83 | 0 | 0 | 0 | 85
COc1ccc(CN2CCC(CO)(CCOc3ccccc3)CC2)cc1C | - | 0 | 68 | 0 | - | 0 | 0 | MPTP abs DR=20;MPTP counter DR=0
CC1C(=O)N(Cc2cn(Cc3ccco3)nn2)CCS(=O)(=O)N1Cc1ccc(-c2ccccc2C(F)(F)F)cc1 (stereo not drawn) | - | - | 0 | - | - | - | -
CCc1nc(SCc2nc3ccccc3[nH]2)c2oc3ccccc3c2n1 | 0 | 0 | 69 | 0 | 0 | 0 | 82
Cc1cc(OCc2cc(C(=O)N3CCC(Oc4cccnc4)CC3)no2)cc(C)c1Cl | 77.0 | 0 | 68.6 | 0 | - | 0 | 102.4
CCOC(=O)Cn1c(=N)n(CCOc2ccc3ccccc3c2)c2ccccc21 | 0 | 0 | 91 | 0 | 0 | 0 | 0 | MPTP abs DR=4;MPTP counter DR=26
Cc1cccc(OCCCCNCc2ccccc2)c1 | 0 | 0 | 59 | 0 | 0 | 0 | 0 | MPTP abs DR=6.8;MPTP counter DR=0
Cc1cc(C(=O)COC(=O)c2ccc(NC(=O)CC#N)cc2)c(C)n1CC(F)(F)F | - | - | 0 | - | - | - | -
S=C(NNc1ccnc2cc(Cl)ccc12)Nc1ccccc1Cl | 0 | 20.4 | 98.3 | 0 | - | 0 | 77.4
CC1Sc2ccc(S(=O)(=O)N3CCC(C(=O)NCc4ccc(Cl)cc4)CC3)cc2NC1=O (stereo not drawn) | 0 | 0 | 0 | 0 | 0 | 0 | -
O=C(NCCc1cn2ccccc2n1)c1ccccc1F | 0 | 0 | 0 | 0 | 0 | 0 | -
COc1ccc(S(=O)(=O)Nc2cccc(-c3ccc4nncn4n3)c2)c(OC)c1 | 0 | 0 | 0 | 0 | 0 | 0 | -
O=[N+]([O-])c1ccc(N2CCN(C(=S)Nc3cccc(F)c3)CC2)cc1 | 0 | 0 | 55 | 0 | 0 | 0 | 58
Fc1ccc(NC(=S)Nc2ccc(Br)cc2)cc1 | 0 | 15 | 73 | 0 | 0 | 0 | 93
Cc1nnc(SC(C(=O)Nc2ccc(Cl)c([N+](=O)[O-])c2)c2ccccc2)[nH]c1=O (stereo not drawn) | - | 0 | 74 | 0 | - | 0 | 51
O=c1cc(-c2ccc([N+](=O)[O-])cc2)nc2cc(-c3ccc(F)cc3)[nH]n12 | 0 | 0 | 88.7 | 0 | 0 | 0 | 0 | MPTP abs DR=0;MPTP counter DR=27.7
CCNC(=O)C1CCCN(C(=O)c2cc(OC)c(OC)c(OC)c2)CC1 (stereo not drawn) | - | - | 0 | - | - | - | -
NC(=O)CSc1ccc(F)cc1 | 0 | 0 | 0 | 0 | 0 | 0 | -
O=C(NCCCN1CCCC1=O)Nc1ccc(F)c(Cl)c1 | 0 | 0 | 84 | 0 | 0 | 0 | 92
O=C(Cc1ccccc1F)Nc1ccc(S(=O)(=O)Nc2ncccn2)cc1 | 0 | 0 | 0 | 0 | 0 | 0 | -
